Akt phos inh: inhibitors of Akt phosphorylation | Neuro2A IGF-stimulated pAkt S473 HTRF, 20 min; hits give low values | 0.32% of 360,000 active | activity change, % for hits at 50 µM; in the data active = activity change below about -80%; inconclusive = mostly about -51% to -80%; also: % is scaled to controls: 0 for no effect and ±100 for the full control effect
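Neuro2A cells in DMEM with 0.5% FBS, overnight at 37 deg C, given compound at single 50 µM final, then IGF (6 nM final) for 20 min at 37 deg C. Lysed; phospho-Akt Ser473 by HTRF after 24 h, 665/615 ratio.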
AT treatment: potential ataxia-telangiectasia treatment. F2112 A-T fibroblasts, KAP-1 phosphorylation AlphaLISA; neocarzinostatin DNA damage 30 min before lysis. Potency, µM (titrated, usually from 57.5 µM), without a hit: at the top dose activation, actives largely listed as activators. 0.19% of 320,000 active; also: potency is read from the fitted curve at half-maximal effect; % of control where 0% means no effect; nearly all actives have a fitted effect of over 45% in size
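ATM-like activity read as KAP-1 phosphorylation via AlphaLISA donor/acceptor antibody pairs after lysis and 6 hr at 25C. Cells were ATM-null patient fibroblasts (F2112, hTERT), dosed 60 min, then exposed to the DSB inducer NCS for 30 min.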
N370S GC: N370S glucocerebrosidase modulation, Gaucher chaperone candidate; 0.092% of 330,000 active; AID 2101; N370S GC spleen homogenate, 4MU-glucoside fluorescence; Potency, µM (top dose mostly 59.4 µM), inactives show top-dose activity change, negative = inhibition, hits mostly inhibitors;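 also: potency is read from the fitted curve at half-maximal effect; 0% = full enzyme activity and -100% = no enzyme basal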
rTrxR1 inhibitor: blocks rat thioredoxin reductase 1; O89049; recombinant rTrxR1, NADPH fluorescence consumption, selenite substrate; Potency, µM (series often up to 114 µM), inactives show at the top dose activity change, negative = inhibition, actives largely listed as inhibitors; 1% of 390,000 active; AID 588453; also: potency is read from the fitted curve at half-maximal effect; % is scaled to controls: 0 for no effect and ±100 for the full control effect; nearly all actives have a fitted effect of over 65% in size
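Rat TrxR1 (90 nM in the dispensed reagent) was pre-reduced with 400 uM NADPH for 5 min at room temperature, then incubated with compound for 15 min. After 400 uM selenite was added, NADPH fluorescence (Ex 340/Em 450 nm) was followed for 8 min.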
Pin1 inh: human Pin1 inhibition | AID 504891 | Q13526 | Potency, µM (top dose mostly 115 µM), for the others: at the top dose activity, negative = inhibition, most hits filed as inhibitors | Pin1 FP peptide displacement, HiFluor488, 10 min | 0.009% of 390,000 active; active = well fitted inhibition curve with a large enough effect in the polarisation, with a control signal flat, not every such curve was filed as active; inconclusive = small, poorly fitted or top-dose-only effect, or effect the other way, or a change in a side signal; inactive = no such curve, though single readings can be large or run the other way; the % refers to the polarisation; also: potency is read from the fitted curve at half-maximal effect; % is scaled to controls: 0 for no effect and ±100 for the full control effect
Target sequence (Q13526 whole entry, looked up): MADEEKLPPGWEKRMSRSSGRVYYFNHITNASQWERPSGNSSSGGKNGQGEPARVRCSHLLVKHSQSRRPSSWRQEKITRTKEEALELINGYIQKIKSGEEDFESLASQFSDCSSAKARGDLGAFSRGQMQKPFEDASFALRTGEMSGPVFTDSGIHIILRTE
TrxR1 substrate: substrates of rat thioredoxin reductase 1; purified TrxR1 substrate turnover, NADPH consumption readout; 0.01% of 390,000 active; O89049; Potency, µM (titrated, usually from 114 µM), without a hit: at the top dose activity change, negative = substrate turnover; also: potency is read from the fitted curve at half-maximal effect; % is scaled to controls: 0 for no effect and ±100 for the full control effect; nearly all actives have a fitted effect of over 50% in size
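Rat TrxR1, dispensed at 90 nM, was prereduced with 400 uM NADPH (final) for 5 min at ~22 deg C, then incubated with compound 15 min before 400 uM selenite. A first-read NADPH fluorescence drop versus no-compound background flagged substrates.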
* = called active by the depositor; i = inactive; ? = inconclusive; . = not tested or not shown; [ ] = another dose, or the depositor's remark. Sampled rows, rich in hits. Any-hit rate of the full collection: about 1.4%. Unless noted, calls follow the shape of the dose curve; as a rule, active = well fitted curve in the direction sought with a large enough effect; inconclusive = small, poorly fitted or top-dose-only effect, or another doubt; inactive = no such curve, though single readings can be large; an effect the other way counts as inactive or inconclusive.

SMILES	Akt phos inh	AT treatment	N370S GC	rTrxR1 inhibitor	Pin1 inh	TrxR1 substrate
COc1cccc(CNC(=O)CSc2nc(=O)[nH]c3c2CCCC3)c1	.	.	.	21%[57.1 µM]	-6%	5%[57.1 µM]
Cc1cccc(NS(=O)(=O)c2ccc3c(c2)n(C)c(=O)n3C)c1C	.	.	.	-8%[57.1 µM]	58%	-9%[57.1 µM]
CCOc1ccc(C2C(C(=O)OC)=CN(CCOC)C=C2C(=O)OC)cc1	i	28µM*	?	190%	-10%	834%
COc1ccc(C(=O)NCCS(=O)(=O)NCc2ccc(C)cc2)cc1	i	2%	2%	9%[57.1 µM]	1%	5%[57.1 µM]
O=C(CNC(=O)Cc1ccccc1)N=Nc1c(O)[nH]c2ccccc12	i	4%	-8%	?	1%	-9%
Cc1cc2c(s1)c1cnn(Cc3ccc(F)c(F)c3F)c(=O)c1n2C	.	.	.	.	7%	.
OC(CC#CCN1CCCC1)(c1ccccc1)c1ccccc1	i	-12%	3%	-21%[57.1 µM]	-13%	1%[57.1 µM]
COc1cccc(C2CC(=O)Nc3c2c(=O)nc2c(C)cccn32)c1 (stereo not given)	.	.	.	5%	0%	2%
Cc1ccc(/C=C/C(=O)N2CCN(S(=O)(=O)c3c(C)c(C)cc(C)c3C)CC2)o1	i	-1%	1%	-76%[57.1 µM]	47%	-4%[11.4 µM]
NC(N)=NS(=O)(=O)c1ccc(NC(=S)NC(=O)c2ccccc2)cc1	i	-9%	1%	50µM*	-1%	-11%
O=C(O)Cc1c[nH]c2ccccc12	i	.	.	-1%	2%	-2%
COc1cc2c(cc1OC)CN(CCC(=O)c1ccc(Br)cc1)CC2	i	-2%	-7%	0.28µM*	-14%	-3%[57.1 µM]
Cc1cccc(CS(=O)(=O)c2ncc(Cl)c(C(=O)Nc3nc4ccc(F)cc4s3)n2)c1	.	.	.	3.2µM*	-5%	5%
CC1=NN(Cc2ccccc2)C(=O)C1C(c1ccc(Cl)cc1)C(C#N)C#N (stereo not given)	i	6%	-25%	25µM*	1%	-9%
Cc1nc2ccccc2c(=O)n1NC(=O)Cc1ccc(Br)cc1	-81%*	-1%	-23%	6%[57.1 µM]	-4%	8%[57.1 µM]
CCOP(=O)(OCC)c1nc(-c2ccc(Br)cc2)oc1N1CCCCC1	i	0%	-11%	-10%	1%	5%
O=C1COc2ccc(C(=O)NC3CC3)cc2N1	i	-1%	7%	-11%	7%	-12%
O=c1[nH]c2cc3c(cc2cc1CN(Cc1ccccc1)Cc1nnnn1Cc1ccco1)OCCO3	i	0%	-17%	18µM*	8%	22%
O=C(NC(=S)Nc1cccc([N+](=O)[O-])c1)c1ccco1	i	-3%	7%	-11%[57.1 µM]	-1%	-1%[57.1 µM]
COc1ccccc1NC(=O)/C=C\c1ccco1	i	4%	-10%	3.5µM*	14%	-4%
O=C(NCc1ccco1)/C(=C/c1ccc(C(F)(F)F)cc1)c1nc2ccccc2[nH]1	i	1%	-1%	?	6%	3%
CCOc1ccc(N2C(=O)CC(Sc3ccccc3C(=O)O)C2=O)c([N+](=O)[O-])c1 (stereo not given)	i	1%	1%	28µM*	-24%	5%
CCC[n+]1c(/C=C/c2c(OC)cc(OC)cc2OC)ccc2ccccc21	.	.	.	27%	.	-8%
Cc1c(O)c(CN2CCCC2)cc2c3c(c(=O)oc12)CCC3	i	8%	?	221%	5%	i
CCOc1ccc(OCC)c(NC(=O)C(NS(=O)(=O)c2ccc(Br)s2)c2ccccc2)c1 (stereo not given)	.	.	.	0%	6%	-6%
CCC(C)Sc1cc(-c2nc3ccccn3c2NC2CCCCC2)ccc1OC (stereo not given)	i	32µM*	21%	68%	-4%	85%
O=C(Nc1ccccc1)c1nnsc1S(=O)c1ccc(Cl)cc1 (stereo not given)	i	-5%	-13%	1.3µM*	1%	10%[57.1 µM]
Cc1nnc(SCC(=O)N2CCOCC2)c2ccccc12	-115%*	6%	-14%	-19%	-9%	-4%
CCCNC(=O)c1ccc2nc(-c3ccccc3)c(-c3ccccc3)nc2c1	-120%*	-2%	3%	?	?	9%[11.4 µM]
